Pf growth 96h: Primary qHTS for delayed death inhibitors of the malarial parasite plastid, 96 hour incubation; actives 6.9% (n = 320,000); P. falciparum luciferase reporter growth, 96 h; Potency, µM (doses to about 28.7 µM), for the others: top-dose activity change, negative = inhibition, usual class: inhibitors; note: potency is the fitted concentration of half-maximal effect; % is set by controls: 0 for no effect and ±100 for the full control effect
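Two parasite generations (96 h, 37 C, 5% CO2) of compound exposure in infected erythrocytes (0.05% parasitemia, 2% hematocrit). Luciferase-reporter P. falciparum; decreased luminescence indicates inhibited growth, aimed at apicoplast-acting delayed death.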
HCV inhibitor: qHTS Assay for Inhibitors of Hepatitis C Virus (HCV) | Huh7.5.1 HCVcc-Cre infection, luciferase reporter, 44 h | Potency, µM (highest dose often 41.8 µM), for inactives: at the top dose activity change, negative = inhibition, most hits filed as inhibitors | actives 3.4% (n = 340,000); note: potency is the fitted concentration of half-maximal effect; % is set by controls: 0 for no effect and ±100 for the full control effect
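Antiviral activity was scored by luciferase reporter output from cells infected with HCVcc-Cre (~0.5 moi) in presence of compound, 44 h infection period, cells seeded 1,000/well 4 h prior.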
SARS PLP yeast: qHTS of Yeast-based Assay for SARS-CoV PLP; actives 0.19% (n = 330,000); Potency, µM (titrated, usually from 32.9 µM), without a hit: top-dose activity, positive = growth rescue, usual class: activators; S. cerevisiae expressing SARS-CoV PLpro, growth rescue; calls by dose curve; note: potency is the fitted concentration of half-maximal effect; 0% is about no effect; nearly all actives have a fitted effect of over 55% in size
Pf growth 48h: Primary qHTS for delayed death inhibitors of the malarial parasite plastid, 48 hour incubation | P. falciparum luciferase growth in erythrocytes, 48 h | Potency, µM (series often up to 28.7 µM), for inactives: top-dose activity change, negative = inhibition, most hits filed as inhibitors | actives 5.9% (n = 310,000); note: potency is the fitted concentration of half-maximal effect; % is set by controls: 0 for no effect and ±100 for the full control effect
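Compounds are pin-transferred into medium, infected erythrocytes (2% hematocrit, 0.1% parasitemia final) are added, and plates sit one parasite generation at 37 C in 5% CO2. Detection reagent is then added and luminescence measured.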
HCMV inh: qHTS Assay for inhibitors of the human cytomegalovirus (HCMV); HFF cells, HCMV-luciferase reporter, 72 h; active compounds read low; activity change, negative = inhibition, % at 57.5 µM; actives 4.5% (n = 410,000); AID 1259415, 2018; in the data active = activity change below about -60%; inconclusive = no clear call, values can overlap the other calls; inactive = above about -39%; note: % is set by controls: 0 for no effect and ±100 for the full control effect
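Two compound doses tested in HFFs infected with HCMV-luciferase, MOI 1 PFU/cell, 72 h at 37C. Lysate luminescence read with OneGlo; data normalized against buffer-only and 10uM Salinomycin inhibitor controls.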
Sm TGR inh: qHTS Assay for the Inhibitors of Schistosoma Mansoni Peroxiredoxins; Potency, µM (titrated, usually from 114 µM), without a hit: at the highest dose activity change, negative = inhibition, most hits filed as inhibitors; purified TGR, DTNB reduction, TNB absorbance 405 nm; AID 485364, 2010; Schistosoma mansoni thioredoxin glutathione reductase (TGR), Q962Y6; actives 3% (n = 360,000); note: potency is the fitted concentration of half-maximal effect; % is set by controls: 0 for no effect and ±100 for the full control effect; nearly all actives have a fitted effect of over 60% in size
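Kinetic colorimetric format: TGR-catalysed, NADPH-driven DTNB reduction monitored via TNB absorbance. Enzyme dispensed at 20 nM; compound exposure 15 min at room temperature before reaction start.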
An asterisk follows results filed as active; i = inactive; ? = inconclusive; . = no result shown; [ ] = remark or other dose. Hits are enriched below; roughly 15% of the tested compounds scored in any of these assays. Unless noted, calls come from the whole dose curve; as a rule, active = well fitted curve in the direction sought with a large enough effect; inconclusive = small, poorly fitted or top-dose-only effect, or another doubt; inactive = no such curve, though single readings can be large; an effect the other way counts as inactive or inconclusive.

SMILES | Pf growth 96h | HCV inhibitor | SARS PLP yeast | Pf growth 48h | HCMV inh | Sm TGR inh
COc1cccc(C(=O)OCC(=O)c2ccc(S(=O)(=O)N3CCCCC3)cc2)c1OC | -16% | 6% | 0% | ? | -100* | -9%
CS(=O)(=O)c1ccc(CNC(=O)C2(C(F)(F)F)CC(CCCO)CCCO2)cc1 (configuration not stated) | . | ? | . | . | -67* | .
O=C(NCc1n[nH]c(=S)n1-c1ccc(F)cc1)c1ccco1 | 98% | 27% | 0% | . | -23 | 3%
COCCN1C(=O)N(c2cccc(OC)c2)C(=O)C1CC(=O)Nc1ccccc1 (configuration not stated) | . | . | . | . | 22 | -4%
NC(=O)c1nn(CC(=O)Nc2cccc(S(=O)(=O)N3CCCC3)c2)c(=O)c2ccccc12 | ? | 11µM* | 4% | ? | 0 | -8%
O=S(=O)(Cc1ccccc1)C(c1ccccc1)S(=O)(=O)Cc1ccccc1 | . | . | . | . | -13 | .
CCc1ccc(Nc2n[n+](-c3ccccc3)c(-c3c(Cl)cccc3Cl)s2)cc1 | ? | 5.6µM* | -6% | 10µM* | -98* | -1%
O=C(CCN1C(=O)/C(=C\c2ccccc2)SC1=S)Nc1ccc(C(=O)O)cc1 | -11% | 2% | 0% | 28% | -8 | 2%
Cc1nc(-n2nc(C)c(Cc3ccc(Cl)cc3)c2C)sc1C(=O)N1CCC(C)CC1 | . | . | . | . | -18 | -5%
Fc1ccc(Nc2nc(SCc3cccc(F)c3)nc3ccccc23)cc1 | . | . | . | . | -87* | 9%
CN(C)S(=O)(=O)c1ccc(N2CCCC2)c(C(=O)N2CCN(S(=O)(=O)c3ccc(F)c(F)c3)CC2)c1 | . | -4% | . | . | 0 | .
C=CCn1c(O)c(CN2CCN(Cc3ccccc3)CC2)c(C)c(C#N)c1=O | -15% | 4% | 11% | . | 22 | 45µM*
Fc1ccc(Nc2nc(SCc3ccc(Cl)cc3)nc3ccccc23)cc1 | . | . | . | . | ? | 12%
CCOC(=O)N1CCN(C(=O)c2ccc(CS(=O)(=O)c3ccc(OC)cc3)o2)CC1 | 20% | -28% | 0% | -3% | -32 | ?
O=C(Cc1cccs1)Nc1ccc(-c2nnc(-c3ccccc3)o2)cc1 | . | -3% | . | . | -16 | .
CCc1cc(C(=O)N=Nc2c(O)[nH]c3c(Br)cc(Br)cc23)c2ccccc2n1 | 4.7µM* | -6% | 4% | -24% | -31 | -2%
CCOC(=O)N1CCc2c(sc(N)c2C#N)C1 | 7% | 7% | -2% | 25% | -3 | 0%
COc1ccc(S(=O)(=O)n2nc(OC(C)=O)cc2N(C(C)=O)C(C)=O)cc1 | 101% | 5% | 0% | 58% | 14 | 22µM*
CC(=O)N1N=C(c2ccccc2)CC1c1ccccc1[N+](=O)[O-] (configuration not stated) | -9% | 7% | 18% | ? | 38 | -6%
CCOC(=O)/C(C#N)=C/c1ccc(SC)cc1 | ? | 16% | -1% | 18% | 20 | -2%
Cc1ccc2c(c1)c1ccc3c(c1n2C)C(=O)C=CC3=O | ? | 11µM* | -6% | ? | ? | 2.5µM*
CN(C(=O)COC(=O)C(C)(C)Oc1ccc(Cl)cc1)c1c(N)n(Cc2ccccc2)c(=O)[nH]c1=O | -28% | -6% | 5% | -25% | 4 | -2%
CCCC[C@@H]1C=C(C(=O)O)[C@H](c2ccc(CC)cc2)N1S(=O)(=O)c1ccc(C)cc1 | . | 0.56µM* | -1% | . | 10 | .
CC(C)CC(COCc1cccc(C(F)(F)F)c1)N1CCN(C(=O)c2cccc(C(F)(F)F)c2)CCC1=O (configuration not stated) | 15µM* | ? | -3% | ? | 38 | -13%
Cc1cc(-c2ccco2)c(C#N)c2nc3ccccc3n12 | 154% | ? | -8% | 14% | -30 | 28µM*
SMILES | Pf growth 96h | HCV inhibitor | SARS PLP yeast | Pf growth 48h | HCMV inh | Sm TGR inh
COc1ccccc1N(C(=O)c1snc(C(N)=O)c1N)C(C(=O)NC1CCCC1)c1ccc2ncccc2c1 (configuration not stated) | 15% | 0% | -1% | ? | -88* | -5%
CC(=O)c1cc2c(cc1NC(=O)CCC1CCCC1)OCO2 | ? | ? | 2% | -16% | -7 | 2%
COc1cc2c(cc1OC)-c1cc(NC3CCCCCCC3)nc(=O)n1CC2 | 7.4µM* | -11% | 14% | ? | -17 | 6%
COc1ccc(C(=O)c2coc3ccc(O)c(CN4CCCC4)c23)cc1 | ? | -30% | 2% | . | 13 | 2%
COCCNC(=O)c1ccc(CS(=O)(=O)c2c(Cl)cccc2Cl)o1 | 64% | -8% | -26% | 4% | 68 | 50µM*
Cc1cc(NC(=O)CCCN2C(=O)c3cccnc3C2=O)no1 | 12µM* | 10% | -1% | 22% | -11 | 0%
Oc1ccc(Br)cc1/C=N/Nc1ncc(-c2ccccc2)cn1 | ? | 0% | -2% | ? | -33 | 9%
COc1ccc(C(=O)/C=C/c2ccc(OC)c(CN3CCOCC3)c2)cc1 | 25% | 11% | 23% | -1% | -77* | -3%
CCc1c(C)nc2ncnn2c1NCCc1ccc(OC)c(OC)c1 | 11% | ? | -6% | ? | -73* | -7%
COc1ccccc1NS(=O)(=O)c1cc2c3c(c1)CC(=O)N3CCC2 | 58% | ? | -1% | 9.3µM* | 25 | -2%
COc1ccc(C(=O)Nc2cccc(OC(=O)c3ccc(C)c(C)c3)c2)cc1 | 246% | ? | 0% | 4% | 58 | 7%
O=c1ccc(-c2nc3cc(Cl)ccc3n2Cc2ccccc2)c[nH]1 | 9.3µM* | 20% | -1% | ? | 29 | 10%
CN1CCN(C(=O)C2=C[C@@H](c3ccc(C(F)(F)F)cc3)C[C@@H](OCc3ccc(CO)cc3)O2)CC1 | ? | 3% | 0% | ? | 6 | ?
Cc1ccc(-c2cc(C(=O)N3CCOCC3)c3cc(C)ccc3n2)cc1 | 52% | ? | -4% | -23% | 13 | -5%

Bioassay records as filed in PubChem BioAssay.
